# Data taken from the supplement of paper PMC12350171.
# Counter-ions that a name gives are not always drawn. A number with no mark means an inactive call.
# Assays:
# Details in all cases: 20 µM
# [1] = test system: Salmonella enterica typhimurium; assay: growth AUC normalised to DMSO control (fraction of control); higher = less growth inhibition, active = hit call of the paper
# How it was run: (§1)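 For the AUC endpoint, growth curves were integrated by the trapezoidal rule up to the exponential-to-stationary transition and normalised to DMSO controls on the same plate. The curves came from OD578 readings taken hourly for 24 h, in three biological replicates. Pathogens had been passaged anaerobically twice and inoculated at an OD578 of 0.01 into pre-reduced mGAM plates carrying 20 μM compound and 1% DMSO, sealed with breathable membranes. Medium for Haemophilus parainfluenzae also contained hemin and NAD.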
# Shigella flexneri = assay: as above
# How it was run: as §1
# Vibrio cholerae = assay: as above
# How it was run: as §1
# [2] = test system: Yersinia pseudotuberculosis; assay: as above
# How it was run: as §1
# P. vulgatus RND KO = assay: growth AUC normalised to DMSO control (median) (fraction of control); higher = less growth inhibition, active = hit call of the paper
# How it was run: (§2)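 After two overnight anaerobic passages, strains were inoculated at OD578 0.01 into mGAM in 96-well plates containing approved-drug library compounds at 20 μM and 1% DMSO. Growth was followed by reading OD578 hourly for 24 h within an anaerobic incubator. Area under the curve, taken by the trapezoidal rule up to the start of stationary phase, was normalised to same-plate vehicle wells, and the median of three biological replicates is listed.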
# P. vulgatus WT = assay: as above
# How it was run: as §2
# [3] = test system: S. enterica typhimurium WT; assay: as above
# How it was run: as §2
# [4] = test system: S. enterica typhimurium tolC KO; assay: as above
# How it was run: as §2
# 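Wherever growth AUC normalised to DMSO control (median) is given: active when median AUC fell below 0.1.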
Compound,growth AUC normalised to DMSO control [1],growth AUC normalised to DMSO control (Shigella flexneri),growth AUC normalised to DMSO control (Vibrio cholerae),growth AUC normalised to DMSO control [2],growth AUC normalised to DMSO control (P. vulgatus RND KO),growth AUC normalised to DMSO control (P. vulgatus WT),growth AUC normalised to DMSO control [3],growth AUC normalised to DMSO control [4]
CC(C(O)c1ccc(O)cc1)N1CCC(Cc2ccccc2)CC1 (stereo unspecified) [Ifenprodil tartrate],1,1.05,1.03,1,1.03,1.02,1.01,1
CN[C@@H]1[C@H](O[C@H]2[C@H](O[C@H]3[C@H](O)[C@@H](O)[C@H](N=C(N)N)[C@@H](O)[C@@H]3N=C(N)N)O[C@@H](C)[C@]2(O)C=O)O[C@@H](CO)[C@H](O)[C@H]1O [Streptomycin sulfate],1.02,1.05,1.06,0.965,1.05,1.09,0.983,1
CCOC(=O)C(C)(C)Oc1ccc(Cl)cc1 [Clofibrate],1.03,1.01,1.03,1.02,1.03,1.04,1,0.991
COCCOC(=O)C1=C(C)NC(C)=C(C(=O)OC(C)C)C1c1cccc([N+](=O)[O-])c1 (stereo unspecified) [Nimodipine],0.984,0.939,0.956,0.957,1.02,1,0.991,0.967
CCCCc1oc2ccccc2c1C(=O)c1cc(I)c(OCCN(CC)CC)c(I)c1 [Amiodarone hydrochloride],0.999,1.04,1,1.02,1.02,1.06,1.04,1.02
CN1CCN(CCCN2c3ccccc3Sc3ccc(S(=O)(=O)N(C)C)cc32)CC1 [Thioproperazine dimesylate],0.999,0.986,0.968,1,1.03,1.01,0.994,0.96
C[C@@](Cc1ccc(O)c(O)c1)(NN)C(=O)O [Carbidopa],0.994,0.948,0.996,0.972,0.99,0.993,1,1.01
CCC(=O)[C@@]1(C)[C@H](C)C[C@H]2[C@@H]3CCC4=CC(=O)C=C[C@]4(C)[C@H]3[C@@H](O)C[C@@]21C [Rimexolone],1.01,1.01,1.01,0.997,1.03,1.07,1,0.999
Cc1c(N(C)CS(=O)(=O)O)c(=O)n(-c2ccccc2)n1C [Dipyrone sodium salt],1.02,1.03,1.09,1.02,0.999,0.996,1.01,0.999
CC(=O)c1ccc2c(c1)N(CCCN(C)C)c1ccccc1S2 [Acetopromazine maleate salt],1,1,0.888,0.949,0.984,0.963,1,0.969
CCCCNc1ccc(C(=O)OCCN(C)C)cc1 [Tetracaine hydrochloride],1.01,1.01,1.01,1,1.04,1.07,0.999,0.993
CCCCNc1cc(C(=O)O)cc(S(N)(=O)=O)c1Oc1ccccc1 [Bumetanide],0.969,0.991,0.982,0.995,1.01,1.01,0.996,0.991
O=C(NCC1CCCCN1)c1cc(OCC(F)(F)F)ccc1OCC(F)(F)F (stereo unspecified) [Flecainide acetate],0.995,0.966,0.988,0.989,1,1.03,1,1
C#C[C@]1(O)CC[C@H]2[C@@H]3CCc4cc(O)ccc4[C@H]3CC[C@@]21C [Ethinylestradiol],0.985,1.02,0.996,1.03,0.913,0.913,0.998,0.985
O=C(c1ccccc1)c1ccc2n1CCC2C(=O)O (stereo unspecified) [Ketorolac tromethamine],0.986,0.972,0.97,0.983,0.997,1.01,1.01,1
CC(=O)[C@H]1CC[C@H]2[C@@H]3CC=C4C[C@@H](O)CC[C@]4(C)[C@H]3CC[C@]12C [Pregnenolone],1,0.985,0.996,1,1.02,1.02,0.993,0.954
Nc1nc(F)nc2c1ncn2[C@@H]1O[C@H](CO)[C@@H](O)[C@@H]1O [Fludarabine],0.963,0.933,0.997,0.988,0.994,0.999,0.994,0.991
C=CCN1CCCC1CNC(=O)c1cc2nn[nH]c2cc1OC (stereo unspecified) [Alizapride hydrochloride],1,1,1.01,0.996,0.998,1,1.02,1
C=C[C@H]1CN2CC[C@H]1C[C@@H]2[C@@H](O)c1ccnc2ccc(OC)cc12 [Quinidine hydrochloride monohydrate],0.991,0.996,0.985,0.991,0.998,1.03,0.99,0.997
CC(C)(Oc1ccc(CCNC(=O)c2ccc(Cl)cc2)cc1)C(=O)O [Bezafibrate],0.976,0.959,0.988,0.994,0.976,1,0.998,0.99
NS(=O)(=O)c1cc2c(cc1Cl)NC(CC1CCCC1)NS2(=O)=O (stereo unspecified) [Cyclopenthiazide],1,0.972,0.98,0.971,0.978,0.993,1,0.991
C[C@]12CC[C@@H]3c4ccc(OS(=O)(=O)O)cc4CC[C@H]3[C@@H]1CCC2=O [Estropipate piperazine salt],0.985,0.974,0.991,0.965,0.987,0.983,0.997,0.996
Cc1cc(C(C)(C)CC(C)(C)C)ccc1OCCOCC[N+](C)(C)Cc1ccccc1 [Methyl benzethonium chloride],1.01,0.999,0.943,1.02,0.0136 (active),0.0206 (active),1.01,0.962
CC1(C)NC(=O)N(c2ccc([N+](=O)[O-])c(C(F)(F)F)c2)C1=O [Nilutamide],0.928,0.977,0.957,1,0.964,0.952,0.992,0.999
C[N+]1(C)CCC(=C(c2ccccc2)c2ccccc2)CC1 [Diphemanil methylsulfate],0.987,1.01,1.02,1.02,1.03,1.02,0.991,1
CN(C)CCCSC(=N)N [Dimaprit dihydrochloride],0.991,1,0.986,1,0.99,0.999,1,1.01
COC(=O)C1=C(C#N)NC(C)=C(C(=O)OC(C)C)C1c1cccc([N+](=O)[O-])c1 (stereo unspecified) [Nilvadipine],1.01,1.03,1.02,1.02,1.15,1.12,1,0.922
